PubChem BioAssay AID651812 (National Center for Advancing Translational Sciences (NCATS), 2012)
About 650 (31%) of roughly 2,100 compounds were called active. Another 16% or so got no clear call; they are omitted. Calls follow the shape of the dose curve; as a rule, active = well fitted inhibition curve with a large enough effect; inconclusive = small, poorly fitted or top-dose-only effect; inactive = flat fitted curve, though single readings scatter. Some of the results follow. Entries that show only a call come without a potency.

Assay: qHTS for inhibitors of Vif-A3G interactions: Cherry picks; also: nearly all actives have a fitted effect of over 80% in size
Conditions: HeLa A3G-eYFP + Vif (tagged APOBEC3G with the HIV-1 protein that degrades it), 24 h; Potency: eYFP fluorescence increase; series mostly up to 36.9 µM
Procedure, shortened: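 HeLa cells stably expressing A3G-eYFP and Vif, cultured overnight then exposed to compounds at several concentrations for 24 hours at 37 C, 5% CO2; cellular yellow fluorescence (488 nm ex, 500-530 nm em) imaged on Acumen, MG132 positive control.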
Potency is read from the fitted curve at half-maximal effect.

SMILES | Potency
O=C1S/C(=C\c2ccc(N3CCOCC3)o2)C(=O)N1c1ccccc1 | 2.8 µM (active)
O=C(c1ccccc1)c1c2c(cc3sc4ccccc4[n+]13)-c1cccc3cccc-2c13 | inactive
COc1ccc(-c2nnc(SCC(=O)NCc3ccccc3)nc2-c2ccc(OC)c(OC)c2)cc1OC | inactive
O=C(NNC1=Nc2cccc3cccc1c23)c1ccc(Br)cc1 | 18.4 µM (active)
Cc1cc(C)c(S(=O)(=O)Oc2ccccc2[N+](=O)[O-])c(C)c1 | inactive
Cc1ccccc1OCCc1c(C)[nH]c(=S)[nH]c1=O | inactive
CN(C)c1ccc(C2C=C(c3ccc(Cl)cc3OC(F)F)Nc3ncnn32)cc1 (stereo unspecified) | inactive
COc1ccccc1/C=N/NC(=S)Nc1cccnc1 | inactive
Cc1cc(C)c(C(=O)N(CCN(C)C)CC2CCCN(Cc3ccccc3F)C2)o1 (stereo unspecified) | inactive
C1=Cc2ccccc2/C1=C\c1cc2c3c(c1)CCCN3CCC2 | 18.4 µM (active)
Cc1ccc(-c2nc(C=Nc3ccc(O)cc3)c(O)o2)cc1 | inactive
Cc1[nH]c2ccccc2c1/C=C/c1ccc2ccccc2n1 | 18.4 µM (active)
COc1cc(C(=O)NCCOc2cc(C)cc(C)c2)cc(OC)c1OC | inactive
CN(C)c1ccc(/C=C/c2cnnc3ccccc23)cc1 | 20.6 µM (active)
CC(C)c1ccc(NC(=O)Nc2cnccn2)cc1 | inactive
N#CC1=C(N)Oc2cc(N)ccc2C1c1cccc(F)c1 (stereo unspecified) | inactive
O=C(COC(=O)c1ccc(NS(=O)(=O)c2cccs2)cc1O)NCc1ccccc1 | inactive
CCCN1C(=O)S/C(=C\c2ccc(N3CCOCC3)o2)C1=O | 4.44 µM (active)
Fc1cccc(F)c1/C=N/NC(=S)Nc1cccnc1 | inactive
S=c1[nH]cnc2sc(-c3ccccc3)cc12 | inactive
NC(=O)C1CCN(c2nc3ccccc3nc2NS(=O)(=O)c2ccc(Br)cc2)CC1 | inactive
Cc1cc(C)n(S(=O)(=O)/C=C/c2ccccc2)n1 | inactive

SMILES | Potency
CNC(=S)N/N=C(\C)c1ccc(Cl)s1 | inactive
CC1(C(=O)NCc2ccccc2)Cc2c(-c3cccc(C(N)=O)c3)ccnc2O1 (stereo unspecified) | inactive
COc1ccc(C(=O)C(C)[n+]2ccc(C)c3ccccc32)cc1[N+](=O)[O-] (stereo unspecified) | inactive
O=C1c2ccccc2-c2onc3c(N4CCN(C5CCCCC5)CC4)cc(NCCO)c1c23 | 4.61 µM (active)
Cc1ccc(C=NNC(=O)c2cc(-c3cccnc3)nc3ccccc23)o1 | inactive
COc1cc(/C=C(\C#N)c2nc3ccccc3[nH]2)cc(Cl)c1OCc1ccccc1Cl | 18.4 µM (active)
CCc1ccc(C2=NN(S(C)(=O)=O)C(c3cccs3)C2)cc1 (stereo unspecified) | 25 µM (active)
COCCNC(=S)N/N=C(\C)c1ccc(OC(F)F)cc1 | inactive
C/C(=N\Nc1nc(C)cc(-c2ccccc2)n1)c1ccc(F)cc1 | inactive
O=C(c1[nH]c(C(F)(F)F)nc1-c1ccccc1)N1CCN(c2ccccc2)CC1 | inactive
Cc1ccc(N=Cc2c(O)n(-c3nccs3)c(=O)c3ccccc23)c(C)c1 | 16.4 µM (active)
Cc1nnc(NC(=O)CSc2nc(C(C)C)nc3ccccc23)s1 | inactive
COc1ccc2c(c1)c(C(=O)N/N=C/c1ccc(Cl)cc1)c(C)n2C | inactive
O=C(NCc1ccccc1C(F)(F)F)c1cccc2c1C(=O)c1ccc(N3CCC(N4CCCCC4)CC3)cc1S2(=O)=O | 20.6 µM (active)
CCN1C/C(=C/c2cccc([N+](=O)[O-])c2)C(=O)/C(=C/c2cccc([N+](=O)[O-])c2)C1 | inactive
COc1ccc(-c2cnc3c(NC=O)cc(-c4cc(OC)c(OC)c(OC)c4)cn23)cc1OC | inactive
COc1ccc(/C=N\NC(=O)c2cc3c(ccc4ccccc43)o2)cc1O | inactive
CCOC(=O)C1C(=O)C=C(/C=C/c2ccc(N(C)C)cc2)CC1c1ccccc1 (stereo unspecified) | 6.51 µM (active)
CCOc1ccccc1C(=O)Nc1c(C(=O)Nc2ccc(F)cc2)oc2ccccc12 | inactive
COc1cc(/C=C2/CCC/C(=C\c3cc(O)c(OC)c(Cl)c3)C2=O)cc(Cl)c1O | 18.4 µM (active)
COc1cccc(-c2cnc3c(NC=O)cc(-c4cc(OC)c(OC)c(OC)c4)cn23)c1 | inactive
COc1cc2c(cc1OC)CN(C(=O)/C=C/c1cccs1)CC2 | inactive

SMILES | Potency
CCOCCCNC(=O)/C(C#N)=C/c1ccc([N+](=O)[O-])o1 | 20.6 µM (active)
COc1ccc(NC(=O)c2cccc3ccccc23)cc1 | inactive
CCSc1nc2ccccc2n1C(=O)/C=C/c1ccc(OC)c(OC)c1 | inactive
Cc1cccc(NC(=O)/C(C#N)=C/c2cn(CC(=O)NCc3ccco3)c3ccccc23)c1C | inactive
Cc1ccc(N2C(=O)CS/C2=C(\C(Cl)=C(Cl)Cl)[N+](=O)[O-])cc1 | inactive
Cc1cc(N2CCN(c3ccc([N+](=O)[O-])c4cccnc34)CC2)c2ccccc2n1 | 20.6 µM (active)
CCCCCS(=O)(=O)c1oc(-c2cccs2)nc1S(=O)(=O)c1ccc(C)cc1 | inactive
Cc1cc(N/N=C/c2ccc([N+](=O)[O-])o2)nc2ccccc12 | 20.6 µM (active)
CCN1C(=O)/C(=C/c2ccc(N3CCCC3)cc2)NC1=S | 10.3 µM (active)
Cc1c(N2C(=O)/C(=C/c3ccc(N(C)C)cc3)N(C)C2=S)c(=O)n(-c2ccccc2)n1C | 18.4 µM (active)
COc1ccc(-c2csc(-c3ccc(O)cc3)n2)cc1 | inactive
Oc1ccc(-c2nc(-c3ccc(O)c(O)c3)cs2)cc1 | inactive
CC(C)OC(=O)c1c2c(n3ccccc13)C(=O)c1ccccc1C2=O | 10.3 µM (active)
CN(C)c1ccc(C=C2SC(=S)N(Cc3ccco3)C2=O)cc1 | 2.8 µM (active)
COc1ccccc1-c1nnc2sc(-c3cc4ccccc4o3)nn12 | inactive
CN1/C(=C\C=C(/C#N)C(=O)Nc2ccccc2F)C(C)(C)c2ccccc21 | 9.2 µM (active)
CC(=O)c1cccc(-c2ccnc3c2CC(C(=O)Nc2ccc(Cl)cc2)O3)c1 (stereo unspecified) | inactive
COc1ccc(NC(=O)CSc2ccc3c4c(cccc24)C(=O)c2ccccc2-3)cc1 | 7.31 µM (active)
CCCN1C=CC(=CC=C(C#N)C#N)C=C1 | 15.8 µM (active)
O=C(N/N=C/c1ccc(Cl)cc1)c1cc2c(s1)-c1ccccc1CC2 | inactive
COc1ccc(C(C)(O)c2nc(-c3ccccc3OC)cs2)cc1 (stereo unspecified) | inactive
Cc1ccc(CNC(=O)c2cccc3c2C(=O)c2ccc(N4CCCCC4)cc2S3(=O)=O)cc1 | 20.6 µM (active)
